The values below come from PubChem BioAssay AID1006 (Sanford-Burnham Center for Chemical Genomics, 2008).

Hit rate of the full screen: of about 200,000 compounds, about 3,000 (1.5%) were called active. What follows is part of a selection rich in actives, with near analogues and random picks from the rest. Values without a mark were called inactive.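 The calls were made as follows: active = inhibition above about 50% when tested at 10 µM (limit read from the data); inactive = the rest.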

Sequence of Luciferin 4-monooxygenase (Photinus pyralis) (P08659 whole entry, looked up): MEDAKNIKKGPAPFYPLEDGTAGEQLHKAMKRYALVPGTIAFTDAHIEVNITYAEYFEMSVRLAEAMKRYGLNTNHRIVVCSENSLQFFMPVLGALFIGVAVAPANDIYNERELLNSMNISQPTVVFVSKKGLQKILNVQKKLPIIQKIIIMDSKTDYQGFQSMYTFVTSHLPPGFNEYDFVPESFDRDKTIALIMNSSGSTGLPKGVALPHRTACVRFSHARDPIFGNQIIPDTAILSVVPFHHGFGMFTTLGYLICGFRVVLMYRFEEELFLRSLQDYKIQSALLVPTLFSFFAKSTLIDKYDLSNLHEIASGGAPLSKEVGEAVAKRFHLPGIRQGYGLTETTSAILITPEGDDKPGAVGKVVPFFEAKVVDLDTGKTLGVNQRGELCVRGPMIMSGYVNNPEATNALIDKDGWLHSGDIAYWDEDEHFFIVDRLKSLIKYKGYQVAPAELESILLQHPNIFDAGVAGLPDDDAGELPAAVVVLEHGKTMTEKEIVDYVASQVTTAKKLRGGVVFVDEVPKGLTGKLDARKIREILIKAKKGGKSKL

This experiment addresses Luciferin 4-monooxygenase (Photinus pyralis) (UniProt P08659). As to the kind of experiment: inhibition of purified FLuc reporter enzyme – biochemical, luminescence, ATPLite, artefact control for luciferase-based inhibitor screens, primary screen (AID 1006). To be noted: ATPLite firefly luciferase biochemical luminescence, 10 min; at 10 µM; hits give high values. For orientation: ATP-based viability assays read luminescence as a measure of living cells.
Regarding `COc1ccc(NS(=O)(=O)c2cc(NC(=O)/C=C/c3cc(OC)c(OC)c(OC)c3)ccc2N2CCCCC2)cc1`, the inhibition (commonly the drop in the measured response relative to a control, in per cent) is -5%. The figure for `CC(Oc1ccccc1)C(=O)Nc1oc(-c2ccco2)c(-c2ccco2)c1C#N` (configuration not stated) is -6.2%; for `Cn1cc([N+](=O)[O-])c(C(=O)Nc2cnn(Cc3ccc(F)cc3)c2)n1` it is -8.5%.

`Cc1cccc(NC(=S)N2CCC(O)CC2)c1C`: the inhibition is -0.2%. The figure for `CN(C(=O)COc1ccccc1)c1nnc(-c2ccncc2)s1` is -2.1%; for `COc1cc2c(C(=O)N3CCN(C)CC3)c(CSc3ccccc3)n(C)c2cc1Br` it is -9.2%; for `O=C1N=C(N2CCCC2)S/C1=C\c1cccc(Br)c1` it is -4.4%. To `O=C(NC(Cc1c[nH]c2ccccc12)C(=O)O)/C(=C/c1ccco1)NC(=O)c1ccccc1` (configuration not stated) belongs -0.6%; to `COc1ccc(-c2cn3cccnc3n2)cc1`, 59.3% (active); to `Cc1ccc(C)c(Cn2nnc3c(=O)[nH]c(C(=O)Nc4ccc(F)cc4)nc32)c1`, -10.1%. With `COc1ccccc1CNC(=O)c1ccc(SC)cc1OC`, the inhibition is -4.7%.

Turning to `COCCn1c(C)cc(C2=NNC(=Nc3ccc(F)cc3)SC2)c1C`, the inhibition was 17.9%. As to `CCc1ccc(-c2nnn(Cc3nn[nH]n3)n2)cc1`, the inhibition was -1.9%. To `COc1cccc(-c2cc(C(=O)N/N=C/c3ccc(OC)c(COC(C)=O)c3)c3ccccc3n2)c1` belongs -1.7%.

Regarding `OCCCN1c2ccccc2Nc2nnc(-c3ccccc3)cc21`, the inhibition was 57.2% (active). Turning to `COc1cccc(CC2(CO)CCCN(Cc3nc(-c4cccs4)oc3C)C2)c1` (configuration not stated), the inhibition was -8.7%.

Turning to `CNC(=O)COc1ccc(S(=O)(=O)Nc2ccccc2)cc1`, the inhibition is -6.9%. In the case of `O=C(CCCN1C(=O)/C(=C/c2ccccc2)SC1=S)Nc1ccc(O)cc1`, the inhibition was 57.6% (active). As for `Cc1ccc2nc(-c3cccc(Br)c3)cc(C(=O)Nn3cnnc3)c2c1`, the inhibition was 78.1% (active). The figure for `CCOc1ccc2nc(SC(CC)C(=O)Nc3cc(C)on3)sc2c1` (configuration not stated) is -3.8%; for `COc1ccc2[nH]c(=O)c(-c3noc(-c4ccc(F)cc4)n3)cc2c1` it is -1.9%; for `c1ccc(-n2nnnc2-c2cccnc2)cc1` it is -0.4%.

`COc1ccc(-c2csc(-c3cccs3)n2)cc1OC`: the inhibition is 19.9%. The figure for `COc1ccc(OC)c(-n2c(=S)[nH]c3cc(C(=O)N4CCCCC4)ccc3c2=O)c1` is -6.8%; for `Cc1ccc(-c2nc3ccccc3[nH]2)cc1N` it is 80.7% (active); for `CN(C)/C=C(/C(=O)c1ccccc1Cl)S(C)(=O)=O` it is -6%. The figure for `CCOC(=O)c1nn(-c2ccccc2F)c2nc(Nc3ccccc3)cc(=O)n12` is -2.4%; for `Cc1ccsc1C(=O)OCC(=O)c1cc(C)n(CC2CCCO2)c1C` (configuration not stated) it is 90.3% (active); for `CCCN(CCC)CCCNC(=O)CNC(=O)c1nn(-c2ccc(OC)cc2)c(=O)c2ccccc12` it is -0.3%. The figure for `CC(=O)Nc1ccc(/C=N/NC(=O)c2cccs2)cc1` is 42.4%. Consider `CCc1cccc(C)c1NC(=S)N(CCCN1CCN(C)CC1)Cc1cccs1`, for which the inhibition is -0.5%. The figure for `COc1ccc(-n2nnnc2-c2nc3ccccc3s2)cc1` is 73.2% (active); for `COC(=O)c1cccnc1NC(=S)NC(C)C` it is 9.9%.

On to `COc1ccc(OCc2cccc(C(=O)N3CCCC3)c2)cc1`, for which the inhibition was 52.1% (active). The figure for `CCOc1ccc(Nc2nc(Cl)nc(N3CCN(c4ccc(OC)cc4)CC3)n2)cc1` is -4.4%; for `O=C(Nn1cnnc1)c1ccc([N+](=O)[O-])cc1` it is -5.5%; for `CCOc1ccc(-c2ccc(SCC(=O)N3CCOCC3)nn2)cc1` it is 84.4% (active). The figure for `COc1ccc(C)cc1-n1nnnc1SCc1nc2ccccc2c(=O)[nH]1` is 0.3%; for `Cc1cccc(C(=O)N2CCCN(C(=O)c3cccc(C)c3)CC2)c1` it is -3%; for `CCOc1ccc2nc(NCCNC(=O)C(C)(C)C)c(C)cc2c1` it is -2.6%. Turning to `Cc1c(NC(=O)CCC2CCCCC2)cc(C(=O)N2CCOCC2)cc1[N+](=O)[O-]`, the inhibition is -6.5%. For `O=C(O)CC/C(=N\NC(=O)c1ccc(F)cc1)c1ccc(Br)cc1`, the inhibition was -2.4%. In the case of `COc1ccc(C2=NN(c3ccccc3)C(c3cccs3)C2)cc1` (configuration not stated), the inhibition is 5.5%. With `Cc1ccc(Oc2ccc3c(c2)C(=O)N(c2cccc4cccnc24)C3=O)cc1`, the inhibition was -5.2%. As for `COc1ccc(/C=N/NC(=O)c2ccncc2)cc1CN1CCCc2ccccc21`, the inhibition is -8.3%.

Turning to `Cc1nnc(N/N=C/C2CC=CCC2)[nH]c1=O` (configuration not stated), the inhibition was -4%. The figure for `O=C(/C=C/c1ccc2c(c1)OCO2)NCc1ccc(F)cc1` is 1.2%; for `CCOc1ccc(S(=O)(=O)N/N=C(\C)c2ccc(Cl)c(Cl)c2Cl)cc1` it is 1.5%. To `Cc1ccnc(Nc2nc3ccccc3s2)n1` belongs 34.9%; to `N/C(=N\OC(=O)CCc1ccccc1)c1ccc(Cl)cc1`, 0.8%.

Turning to `N=c1oc2ccccc2cc1C(=O)N/N=C/c1ccccc1`, the inhibition is 56.7% (active). Turning to `CSCCC(Nc1nc2ccccc2s1)C(=O)O` (configuration not stated), the inhibition was -2%. To `CC(OC(=O)c1ccc2ccccc2n1)C(=O)c1ccccc1` (configuration not stated) belongs 81.1% (active). The figure for `Cc1ccc(-c2cc(C(F)(F)F)n3ncc(C(=O)N4CCCCC4c4cccnc4)c3n2)cc1` (configuration not stated) is -6.3%; for `COC(=O)c1nc2ccccc2s1` it is -1.8%; for `CC(C)(C)NC(=O)COC(=O)c1cc(Cl)ccc1[N+](=O)[O-]` it is 1.8%. In the case of `COc1ccc(-c2csc(Nc3ccccn3)n2)cc1`, the inhibition was 49.9%. Take `Cc1ccc(NC(=O)Nc2ccc3oc(C)nc3c2)cc1`: the inhibition is 70.8% (active).

For `CSc1cc(C)[nH]c(=O)n1`, the inhibition is 0.8%. Consider `CCOC(=O)CCCNC(=O)COC(=O)/C=C/c1ccc2c(c1)OCO2`, for which the inhibition is -1.4%. To `COc1ccc(NC(=O)c2ccc(C#CC(C)(C)O)cc2)cc1` belongs 5.6%; to `C=CCN(CC=C)C(=O)CN1C(=O)c2ccccc2C1=O`, -5%.
